Only some compounds are listed: those with a hit (about 15% of all), similar ones and a draw of the others.
Sm TGR inh: S. mansoni TGR enzyme inhibition; Q962Y6; purified TGR, DTNB reduction, TNB absorbance 405 nm; Potency, µM (series often up to 114 µM), for the others: at the highest dose activity change, negative = inhibition, actives largely listed as inhibitors; hit rate 3% among 360,000; also: potency is read from the fitted curve at half-maximal effect; % is scaled to controls: 0 for no effect and ±100 for the full control effect; nearly all actives have a fitted effect of over 60% in size
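TGR 20 nM + NADPH 100 uM (dispensed conc.), cpd preinc 15 min RT; start with NADPH (500 uM addition) then DTNB (15 mM addition). Kinetic TNB absorbance, 405 nm filter. Four-parameter Hill fit across titration.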
HCV inh: inhibitors of hepatitis C virus infection; Potency, µM (highest dose often 41.8 µM), for the others: at the highest dose activity change, negative = inhibition, usual class: inhibitors; AID 651820; hit rate 3.4% among 340,000; Huh7.5.1 HCVcc-Cre infection, luciferase reporter, 44 h; also: potency is read from the fitted curve at half-maximal effect; % is scaled to controls: 0 for no effect and ±100 for the full control effect
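Luciferase read-out (15 sec integration) after a 15 min room-temperature substrate step quantifies HCVcc-Cre infection. Cells, 1,000 per well, had compound added 4 h post-plating, then virus at ~0.5 moi, and were cultured 44 h.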
SARS PLP yeast: SARS-CoV PLP inhibition in yeast. Potency, µM (top dose mostly 32.9 µM), without a hit: at the highest dose activity, positive = growth rescue, hits mostly activators. hit rate 0.19% among 330,000. S. cerevisiae expressing SARS-CoV PLpro, growth rescue; calls by dose curve; also: potency is read from the fitted curve at half-maximal effect; 0% is about no effect; nearly all actives have a fitted effect of over 55% in size
Pf growth 48h: P. falciparum growth inhibition at 48 hours (one generation) | P. falciparum luciferase growth in erythrocytes, 48 h | Potency, µM (top dose mostly 28.7 µM), for inactives: at the top dose activity change, negative = inhibition, usual class: inhibitors | hit rate 5.9% among 310,000 | AID 504832; also: potency is read from the fitted curve at half-maximal effect; % is scaled to controls: 0 for no effect and ±100 for the full control effect
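Compounds are pin-transferred into medium, infected erythrocytes (2% hematocrit, 0.1% parasitemia final) are added, and plates sit one parasite generation at 37 C in 5% CO2. Detection reagent is then added and luminescence measured.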
HCMV inh: human cytomegalovirus inhibition; HFF cells, HCMV-luciferase reporter, 72 h; hits give low values; activity change, negative = inhibition, % at 57.5 µM; hit rate 4.5% among 410,000; in the data active = activity change below about -60%; inconclusive = no clear call, values can overlap the other calls; inactive = above about -39%; also: % is scaled to controls: 0 for no effect and ±100 for the full control effect
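Human foreskin fibroblasts infected with luciferase-reporter HCMV at MOI 1 PFU/cell, compounds at two doses. Luciferase measured 72 h post infection; normalized to buffer-only basal and Salinomycin (10uM) controls.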
Pf growth 96h: P. falciparum growth inhibition at 96 hour, primary screen for plastid delayed-death inhibitors; P. falciparum luciferase reporter growth, 96 h; Potency, µM (titrated, usually from 28.7 µM), for inactives: at the top dose activity change, negative = inhibition, hits mostly inhibitors; hit rate 6.9% among 320,000; AID 504834; also: potency is read from the fitted curve at half-maximal effect; % is scaled to controls: 0 for no effect and ±100 for the full control effect
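Cell-based qHTS: luciferase-tagged P. falciparum in erythrocytes (2% hematocrit, 0.05% parasitemia final) incubated with compounds for 96 hours, 37 C, 5% CO2; luciferase detection reagent then added and luminescence measured.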
* marks the source's active call; other numbers are inactive results; ? = inconclusive; . = no result shown; ! = a repeat was not active; [ ] = another dose, or the depositor's remark. Unless noted, calls follow the shape of the dose curve; as a rule, active = well fitted curve in the direction sought with a large enough effect; inconclusive = small, poorly fitted or top-dose-only effect, or another doubt; inactive = no such curve, though single readings can be large; an effect the other way counts as inactive or inconclusive.

SMILES | Sm TGR inh | HCV inh | SARS PLP yeast | Pf growth 48h | HCMV inh | Pf growth 96h
CCn1c(=O)n(CC)c2cc(S(=O)(=O)N3CCc4ccccc43)ccc21 | 2% | 13µM* | -1% | ? | -92* | .
C=CCOc1cccc(/C=N/NC(=O)CN2CCCCC2)c1 | 78% | 3% | -2% | 26% | -39 | 22%
CC1=CC(=O)C2=C(C)CC[C@@H]3[C@H](OC(=O)[C@H]3C)[C@@H]12 | 11% | 18% | -6% | 42% | 39 | 68%
C/C=C(/CCC1NCCc2c1[nH]c1ccccc21)[Si](C)(C)C (centres undefined) | . | ? | . | . | 26 | .
COc1cc(/C=N/n2c(-c3ccccc3)n[nH]c2=S)cc(OC)c1O | 32µM* | 12% | 1% | 11% | -18 | -25%
O=C(CCc1ccccc1)NNC(=O)COc1ccc(Br)cc1 | 0% | 11µM* | 0% | 7% | -11 | 4%
NC1=NC[C@H](c2ccccc2)N1CCc1cc(C(F)(F)F)cc(C(F)(F)F)c1 | 2% | ? | -2% | 13µM* | -71* | 3.7µM*
COC(=O)c1cccc(C23CC4(C2)[C@H](CN(Cc2ccc(C(F)(F)F)cc2)[C@@H]4c2ccccc2)C3c2ccccc2)c1 (some centres undefined) | ? | -3% | -5% | ? | . | ?
CC(=O)Nc1ccc(Nc2nnc(-c3ccc(C)c(S(N)(=O)=O)c3)c3ccccc23)cc1 | 6% | 1% | 1% | ? | ? | -2%
CC1Sc2ccc(S(=O)(=O)N3CCN(c4cccc(Cl)c4)CC3)cc2NC1=O (centres undefined) | -28% | ? | 0% | 0% | 0 | 12µM*
O=C(NCc1nc2ccccc2[nH]1)C1=C[C@H](c2ccc3c(c2)OCO3)C[C@H](OCCCCO)O1 | -6% | ? | 0% | ? | 0 | 4.1µM*
CC1(C)CC(=O)C(CS(=O)(=O)c2ccccc2)=C(O)C1 | 1µM* | 0% | 3% | ? | 24 | 15%
CCOC(=O)c1c(NC(=O)C2c3ccccc3Oc3ccccc32)sc(C(C)=O)c1C | 5% | 0.79µM* | -5% | ? | -82* | ?
COc1cc(-c2nc3nc[nH]n3c2Nc2ccc(C(C)C)cc2)ccc1O | 14µM* | . | . | . | -68* | .
CCN(CC)C(=O)CSc1nc2c(sc(=S)n2Cc2ccco2)c(=O)n1-c1ccccc1 | ? | -25% | -1% | ? | -27 | 7.4µM*
O=C(CSc1nc(=O)n(Cc2ccco2)c2c1CCC2)Nc1cccc(F)c1 | -10% | . | . | . | -39 | .
CCc1nc2ccc(C(=O)NCCCn3ccnc3)cn2c1N(CC)C(=O)NCCc1ccccc1 | . | . | . | . | 51 | .
COc1ccc(-c2cc(=O)c3c(OC)c(OC)c(OC)c(OC)c3o2)cc1 | . | 10µM* | . | . | 21 | .
CC(C)Cc1nc(Cl)c(C#N)c2c1CCCC2 | -7% | -11% | -6% | -10% | -75* | ?
CCOC(=O)C1=CCN(S(=O)(=O)c2ccc(Br)cc2)C1c1cccc(F)c1 (centres undefined) | . | . | . | . | -36 | .
Nc1ncnc2c1C1(CCCCC1)Cc1ccccc1-2 | -21% | -1% | ? | -16% | ? | 8.3µM*
CCOC(=O)CN1C(=O)C(Sc2n[nH]c(-c3ccccc3)n2)CCc2ccccc21 (centres undefined) | 6% | ? | 3% | . | -39 | 5.9µM*
OC(c1ccc(F)c(F)c1)c1nc(-c2cc(F)cc(F)c2)cs1 (centres undefined) | . | . | . | . | -36 | .
COc1ccccc1C(C)NCC(=O)Nc1c(F)cccc1F (centres undefined) | 12% | 12% | 1% | -10% | 22 | -11%
